The values below come from PubChem BioAssay (NCATS).

Structures are written as SMILES. Where “and” joins values, the source holds several entries; their conditions need not be identical. Equal values may be shown once. Records with an inconclusive call do not appear. A call without a number means that no potency is given here. Calls of active or inactive are those of the source. Calls follow the shape of the dose curve; as a rule, active = well fitted cell-killing curve with a large enough effect; inconclusive = small, poorly fitted or top-dose-only effect, or effect the other way; inactive = no such curve, though single readings can be large or run the other way.
Potency is read from the fitted curve at half-maximal effect.

The nature of this assay: qHTS of pediatric cancer cell lines to identify multiple opportunities for drug repurposing: Confirmatory screen for Saos-2 cells (AID 1347127). Also: nearly all actives have a fitted effect of over 60% in size. The note with it: Saos-2 osteosarcoma cell viability; series mostly up to 45.9 µM. The text has this:
Drug repurposing or repositioning has been offered as a strategy for drug development in oncology programs. This approach has special potential for childhood cancers and other rare or orphan diseases, where the expected return on new drug development has been a disincentive to pharmaceuticals.
In this project we exploit the poly-pharmacology of drugs to discover new indications via phenotypic screening of a panel of 19 well-characterized cell lines derived from solid tumors seen in children and adolescents. The goal is to identify approved drugs with previously unrecognized anticancer properties that has the potential to reveal new mechanisms and biological processes involved in carcinogenesis or drug resistance. We employed a titration-based paradigm (quantitative high-throughput screening or qHTS), where all compounds were tested at multiple concentrations for their effect on cell viability. Concentration-response curves (CRCs) were derived directly from the primary screen, and both potency and efficacy values were used to identify compounds with robust bioactivity profiles. We screened the NIH Chemical Genomics Center (NCGC) Pharmaceutical Collection (NPC) and Mechanism Interrogation Plate (MIPE) small molecule collections of approved and investigational compounds against these cell lines; and measured metabolically active cells after 48 hours of compound treatment as a proxy for cell viability.
Assay Submitter: Nathalia J. Martinez, National Center for Advancing Translational Sciences, National Institutes of Health, Rockville, MD, USA; email: natalia.martinez@nih.gov
[1] Shen, M et al. Quantitative high-throughput phenotypic screening of pediatric cancer cell lines identifies multiple opportunities for drug repurposing. Oncotarget 2017 Dec 19;9(4):4758-4772. PMID 29435139.
The cells were obtained from University of North Carolina (UNC), Pediatric Preclinical Testing Program (PPT), and Coriell Institute (CI).
qHTS cell viability assay:
Cells were assayed in growth media at a density of 500-1,000 cells/well. Five microliters of cells were dispensed into 1,536-well, white, solid-bottom, TC-treated plates (Greiner Bio One) using a multidrop dispenser and incubated at 37 degrees C, 5% CO2, under a humidified atmosphere for 5 hours. Twenty-three nanoliters of compounds and controls (neutral control DMSO or positive control bortezomib at final concentration of 2.3 µM) were subsequently transferred by Kalypsys pintool. For primary screens, the MIPE collection was tested at 11-point dilutions (final concentrations range from 0.78 nM to 46 µM) and the NPC collection at 8-point dilutions (final concentrations range from 0.59 nM to 46 µM). Compounds tested in follow-up screens were assayed at 11-point dilutions. Cells were incubated for 48 hours, followed by addition of 3 µL of CellTiter-Glo (Promega). After a 15 min incubation at room temperature, samples were analyzed for luminescence intensity using a ViewLux High-throughput CCD imager equipped with clear filters.
`CO[C@H]1C=CC=C(C)C(=O)NC2=CC(=O)C(NCCN(C)C)=C(C[C@@H](C)C[C@H](OC)[C@@H](O)[C@@H](C)C=C(C)[C@@H]1OC(N)=O)C2=O`: the Potency result is “inactive”. With `N[C@@]1(C(=O)O)CS(=O)(=O)[C@H]2[C@H](C(=O)O)[C@H]21` the figure was 1.31 µM (active); with `Oc1ccc(C2CCN(c3ccnc4ccccc34)CC2)cc1O`, “inactive”; with `O=C(NCc1ccncc1)C12C[C@H]3C[C@@H](C1)CC(c1ccc(Cl)cc1)(C3)C2`, 16.5 µM (active). With `O=C1c2ccccc2-[n+]2ccc3c([nH]c4ccccc43)c21` the figure was 0.928 µM (active); with `O=C(O)CCC1CCC(c2cc(F)ccc2F)(S(=O)(=O)c2ccc(Cl)cc2)CC1` (centres undefined), “inactive”; with `COc1ccc2c(Oc3ccc(NC(=O)c4c(C)n(CC(C)(C)O)n(-c5ccccc5)c4=O)cc3F)ccnc2c1`, “inactive”. With `O=C(O)c1ccc(-c2cc3cccnc3c(-c3ccc4nonc4c3)n2)cc1` the figure was 5.22 µM (active); with `CN(C)C1CCN(C(=O)c2ccc(NC(=O)Nc3nc(N4CCOCC4)nc(N4CCOCC4)n3)cc2)CC1`, 0.329 µM (active); with `O=C1NC(=O)C(=Cc2ccc3c(c2)OC(F)(F)O3)S1`, “inactive”. Consider `CC(C)n1nc(-c2ccc3oc(N)nc3c2)c2c(N)ncnc21`, for which the Potency was 0.233 µM (active). With `OC[C@H]1O[C@@H](n2cnc3c2NC=NC[C@@H]3O)C[C@H]1O` the entry was “inactive”. Consider `COc1cc(N2CCC(N3CCN(C)CC3)CC2)ccc1Nc1ncc(Cl)c(Nc2ccccc2S(=O)(=O)C(C)C)n1`, for which the Potency was 1.85 µM (active).

On to `O=C(O)c1ccc(-c2c[nH]c3ncc(-c4ccccc4)cc23)cc1C1CCCC1`, for which the Potency result is “inactive”.

With `O=C1C(Cl)=C(NCCN2CCOCC2)C(=O)c2ncccc21`, the Potency is 1.17 µM (active). With `C=C1C(=O)[C@@]23C(CC[C@@H]1[C@H]2O)[C@@]12CO[C@]3(O)[C@@H](O)[C@@H]1C(C)(C)CC[C@@H]2O` (some centres undefined) the figure was 10.4 µM (active). As for `CCc1ccc(OCc2ccccc2C(=O)Nc2ccc3nc(C)cc(N)c3c2)cc1`, the figure is 9.27 µM (active).

Turning to `CC[C@]1(O)C[C@@H]2CN(CCc3c([nH]c4ccccc34)[C@@](C(=O)OC)(c3cc4c(cc3OC)N(C)[C@H]3[C@@](O)(C(=O)OC)[C@H](OC(C)=O)[C@]5(CC)C=CCN6CC[C@]43[C@@H]65)C2)C1`, the Potency is 657 nM (active) and 1.17 µM (active). For `CC1(C)CCC2=C(O1)c1ccccc1C(=O)C2=O`, the Potency is 10.4 µM (active). On to `NS(=O)(=O)c1cccc2c1C(=O)c1cccc(O)c1C2=O`, for which the Potency is 0.928 µM (active). With `COc1cccc(-c2cc(=O)c3ccccc3o2)c1N` the entry was “inactive”; with `CCCCCCCCCCCC1=C(O)C(=O)C=C(O)C1=O`, “inactive”; with `CC(=O)Nc1ccc([C@H](C)C(=O)Nc2ncc(C(C)C)s2)cc1`, 5.22 µM (active). As for `CC(C)(C(=O)NCC(F)(F)C(F)(F)F)C(=O)N[C@@H]1C(=O)Nc2ccccc2-c2ccccc21`, the entry is “inactive”; as for `NC1=N[C@@]2(c3cc(NC(=O)c4ccc(F)cn4)ccc3F)COC[C@@H]2CS1`, “inactive”. As for `CC(=NNC(=S)N1CCC1)c1ccccn1`, the entry is “inactive”; as for `CC1(C)S[C@H]2[C@H](NC(=O)[C@@H](N)c3ccc(O)cc3)C(=O)N2[C@@H]1C(=O)O`, “inactive”; as for `CC1(C)O[C@H]2C[C@@H]3[C@H]4CCC5=CC(=O)C=C[C@]5(C)[C@@]4(F)[C@@H](O)C[C@]3(C)[C@]2(C(=O)CO)O1`, “inactive”.

Consider `Nc1ncnc2c1ncn2[C@@H]1O[C@@H](CO)[C@H](O)[C@H]1O`, for which the Potency entry was “inactive”. As for `COc1ncc(-c2ccc3nccc(-c4ccnnc4)c3c2)cc1NS(=O)(=O)c1ccc(F)cc1F`, the figure is 0.0465 µM (active). With `O=c1[nH]cnc2c1ncn2[C@H]1CC[C@@H](CO)O1`, the Potency result was “inactive”. Regarding `O=c1cc(-c2ccc(O)cc2)oc2cc(O)cc(O)c12`, the Potency result was “inactive”. With `CC[C@]1(O)C[C@@H]2CN(CCc3c([nH]c4ccccc34)[C@@](C(=O)OC)(c3cc4c(cc3OC)N(C=O)[C@@H]3C45CCN4CC=C[C@](CC)([C@H]45)[C@@H](OC(C)=O)[C@]3(O)C(=O)OC)C2)C1` (some centres undefined) the entry was “inactive”; with `CO[C@H]1C(=O)[C@]2(C)[C@@H](OC)C[C@H]3OC[C@@]3(OC(C)=O)[C@H]2[C@H](OC(=O)c2ccccc2)[C@]2(O)C[C@H](OC(=O)[C@H](O)[C@@H](NC(=O)OC(C)(C)C)c3ccccc3)C(C)=C1C2(C)C`, 0.0147 µM (active); with `O=C(Nc1cccc(Br)c1)c1cccc(S(=O)(=O)N2CCCCCC2)c1`, “inactive”.

For `CC(=O)Oc1cc2c(s1)CCN(C(C(=O)C1CC1)c1ccccc1F)C2` (centres undefined), the Potency result is “inactive”.

Turning to `CC(=O)O[C@]1(C(C)=O)CC[C@@H]2[C@@H]3C[C@H](C)C4=CC(=O)CC[C@]4(C)[C@H]3CC[C@@]21C`, the Potency result was “inactive”. With `COc1ccc(-c2coc3cc(O)cc(O)c3c2=O)cc1` the entry was “inactive”; with `CC1(C)CCC[C@@]2(C)[C@@H]1CC[C@@]1(C)OC(=O)C[C@H]21`, “inactive”.
